# Sampled rows, rich in hits. Any-hit rate of the full collection: about 2.5%.
# POLB inh: blocks human DNA polymerase beta activity; Pol beta primer extension/strand displacement, fluorescence kinetic; Potency, µM (doses to about 114 µM), for inactives: at the top dose activity change, negative = inhibition, most hits filed as inhibitors; actives 1.3% (n = 340,000); AID 485314; further: on the % scale 0 is the no-effect control and ±100 the full control effect
#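 10 nM enzyme + cpd, 15 min RT; start with substrate 50 nM final; read 0 min and after 10 min RT. Corrected, normalized data; 4-parameter Hill curve fit.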
# POLI inh: blocks human DNA polymerase iota activity. Q9UNA4. Pol iota fluorescent replication assay, 10 min. Potency, µM (top dose mostly 115 µM), inactives show top-dose activity, negative = inhibition, most hits filed as inhibitors. actives 1% (n = 390,000). AID 588590
#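 Fluorescent replication assay read twice, at 0 min and 10 min after adding 50 nM (final) substrate. Enzyme (10 nM) and compounds were first incubated 15 min at room temperature; enzyme-free buffer wells were negative controls.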
# L3MBTL1 block: inhibitors of human L3MBTL1. Potency, µM (doses to about 57.1 µM), without a hit: at the highest dose activity, negative = inhibition, hits mostly inhibitors. Q9Y468. actives 0.66% (n = 230,000). AlphaScreen L3MBTL1–H3K9me1 peptide binding. AID 485360; further: on the % scale 0 is the no-effect control and ±100 the full control effect; nearly all actives have a fitted effect of over 60% in size
#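 First, the protein-peptide complex forms for 30 min at room temperature (L3MBTL1 50 nM, biotinylated H3K9me1 peptide 75 nM). Next, compounds are pin-transferred and incubated 30 min. Finally, AlphaScreen beads are added and read after 30 min.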
# Pol eta inh: inhibitors of human DNA polymerase eta. actives 1.2% (n = 390,000). Q9Y253. recombinant Pol eta, fluorescent DNA replication assay. Potency, µM (top dose mostly 114 µM), inactives show at the highest dose activity change, negative = inhibition, actives largely listed as inhibitors; further: on the % scale 0 is the no-effect control and ±100 the full control effect
#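 Pol eta (10 nM) was preincubated with compounds for 15 min at room temperature, after which fluorescent replication substrate (50 nM final) was added to start the reaction. Fluorescence was read kinetically at 0 and 10 min.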
# POLK inh: DNA polymerase kappa (human) inhibition; AID 588579; purified Pol kappa, fluorescent DNA synthesis assay, 10 min; actives 0.53% (n = 400,000); Potency, µM (titrated, usually from 107 µM), for the others: at the top dose activity, negative = inhibition, most hits filed as inhibitors; further: on the % scale 0 is the no-effect control and ±100 the full control effect
#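 Readout: fluorescence, taken kinetically at 0 and 10 min. Conditions: 10 nM Pol kappa, 15 min RT compound preincubation, 50 nM substrate final. Controls: enzyme-free buffer wells.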
# WRN inhibitor: blocks human WRN helicase. actives 0.46% (n = 360,000). Potency, µM (highest dose often 114 µM), inactives show top-dose activity change, negative = inhibition, actives largely listed as inhibitors. AID 651768. WRN helicase unwinding, fluorescent forked duplex, kinetic. Q14191; further: on the % scale 0 is the no-effect control and ±100 the full control effect; nearly all actives have a fitted effect of over 55% in size
#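 Fluorescence dequenching readout, ex 525 nm/em 598 nm, kinetic mode: forked duplex DNA (100 nM final) with adjacent fluorophore and quencher unwound by WRN (20 nM final) with 2 mM ATP. Compound preincubation 15 min, room temperature.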
# Active calls of the source: *; ? = inconclusive; nt = no result shown; ! = not confirmed by another sample; [ ] = another dose, or the depositor's remark. The call rests on the fitted dose curve; in most records, active means well fitted curve in the direction sought with a large enough effect; inconclusive means small, poorly fitted or top-dose-only effect, or another doubt; inactive means no such curve, though single readings can be large; an effect the other way counts as inactive or inconclusive. Potency means the concentration at half of the fitted maximal effect.
SMILES,POLB inh,POLI inh,L3MBTL1 block,Pol eta inh,POLK inh,WRN inhibitor
Cc1cccc(NC(=O)CN2C(=O)c3ccccc3Sc3ncccc32)c1C,23.5%,13.0%,nt,10.5%,0.5%,nt
O=C(O)CSc1cc(C(=O)c2cc(F)ccc2O)cn2c(=O)c3c(-c4ccccc4)csc3nc12,?,?,?,22.4µM*,?,-24.9%
COc1ccccc1/C=N/NC(=O)c1ccc(NC(=O)c2cccc([N+](=O)[O-])c2)cc1,3.3%,nt,?,nt,nt,nt
C/C(=N/NC(=O)c1ccco1)c1cccc(NC(=O)c2ccc(C)s2)c1,2.9%,19.3%,3.5%,-11.5%,89.1µM*,-4.0%[11.6 µM]
COc1cc(-c2cc(OC)c3c(C)oc(C)c3c(=O)c2)ccc1OC(=O)c1ccccc1Cl,0.5%,22.4%,nt,-21.9%,-0.2%,nt
CC(OC(=O)Cc1c(F)cccc1Cl)C(=O)NC1(C#N)CCCCC1 (stereo not drawn),nt,20.7%,0.7%,-5.1%,-7.5%,-1.4%
CCOc1cc(/C=C2\N=C(SCC)SC2=O)cc([N+](=O)[O-])c1OC(C)=O,15.8µM*,?,-23.3%,44.7µM*,?,-22.0%
CCc1nnc(N/N=C/c2ccccc2Cl)n1N,14.1%,?,-7.1%,4.1%,-21.1%,-6.9%
C(=C\c1ccco1)/C=N/n1cnnc1,12.6%,39.8µM*,?,-0.8%,?,-8.1%[57.1 µM]
O=C(c1cc2ncc(Br)cn2n1)N1CCN(C(=O)c2ccco2)CC1,?,?,?,12.6µM*,-13.8%,?
COc1ccc(Cl)cc1NC(=O)CSc1sc2c(O)cc(=O)[nH]c2c1C#N,-14.1%,25.1µM*,nt,25.1µM*,?,?
COc1cc2c(cc1OC)C(=O)C(c1ccc3c(c1)OCO3)CC2 (stereo not drawn),nt,nt,nt,-4.7%,nt,5.1%
COc1ccc(CC(=O)n2[nH]c(=O)c3ccccc3c2=O)cc1OC,0.9%,-4.4%,10.5%,-14.2%,-0.5%,5.5%
CC(Sc1ccc(S(=O)(=O)N2CCN(C)CC2)cn1)C(=O)NC1(C#N)CCCCC1 (stereo not drawn),nt,27.6%,6.0%,-14.4%,-2.8%,-0.1%
COc1cc(C(=O)Nn2c(C)nc3ccccc3c2=O)cc(OC)c1OC,-8.4%,116.0%,nt,-16.4%,-0.4%,-3.3%
COc1ccccc1CNC(=O)c1oc2ccc3c(c2c1C)C(=O)CC(C)(C)O3,1.8%,89.1µM*,nt,nt,-18.7%,nt
CCOC(=O)c1cc2n(n1)C(C(F)(F)F)CC(C)N2 (stereo not drawn),21.3%,3.6%,-1.3%,4.2%,-5.4%,-2.4%
COc1ccc(-c2ccc(/C=C3\C(=O)N(c4ccccc4)N=C3c3ccccc3)o2)c([N+](=O)[O-])c1,?,5.7%,-16.7%,12.0%,-5.8%,-2.8%
Nc1ncccc1C(=O)OCC(=O)NC1CCCCCC1,nt,22.8%,-10.7%,79.4µM*,-26.3%,-0.4%[11.6 µM]
CCOC(=O)c1c(NC(=O)/C=C/C(=O)O)sc(C)c1-c1ccc(Cl)cc1,-17.8%,?,-14.8%,79.4µM*,2.2%,-3.8%[11.6 µM]
NS(=O)(=O)Nc1c(Br)cc(Br)c2cccnc12,nt,25.1µM*,nt,nt,-3.7%,nt
COc1ccc(-c2n[nH]c(C(F)(F)F)c2-c2cc3ccccc3o2)c(O)c1,0.1%,79.4µM*,-4.3%,-10.9%,-2.5%,-25.2%
COc1ccc(OCCCC(=O)OCC(=O)Nc2ccc(Cl)cn2)cc1,nt,33.5%,0.3%,-1.7%,-4.1%,-18.8%
CCOc1ccc(C(CC(=O)O)N2Cc3ccccc3C2=O)cc1OC (stereo not drawn),-4.2%,32.0%,nt,-16.5%,13.2%,nt
CCN(Cc1ccccc1)c1ccc(N=Nc2nn(C)c(C)c2[N+](=O)[O-])cc1,-8.5%,17.6%,15.8µM*,?,-19.1%,0.2%
SMILES,POLB inh,POLI inh,L3MBTL1 block,Pol eta inh,POLK inh,WRN inhibitor
O=C(NCc1ccc2c(c1)OCO2)c1ccc(C2SCC(=O)N2Cc2ccco2)cc1 (stereo not drawn),-27.4%,?,?,79.4µM*,-34.0%,?
Cc1cc(OCC(=O)Nc2cc(-c3nc4ncccc4o3)ccc2C)ccc1Cl,-3.8%,-13.4%,nt,79.4µM*,-14.1%,nt
CC(=O)Nc1ccc(C(=O)CSc2nnc(-c3ccccc3)n2-c2ccccc2)cc1,10µM*,?,nt,-9.0%,4.8%,nt
Cc1cc(=O)oc2cc(OCC(=O)N3CCN(c4ccc(F)cc4)CC3)ccc12,19.8%,39.8µM*,nt,-6.9%,?,-3.9%[11.6 µM]
COc1ccc(-c2nnc(SCC(=O)N(C)Cc3ccccc3)o2)cc1OC,-6.6%,59.7%,nt,79.4µM*,-4.0%,nt
Cc1ccc(NC(=O)c2sc(=S)n(-c3cc(C)ccc3F)c2N)cc1,79.5%,6.5%,nt,-4.0%,-4.5%,-2.8%
O=C(CSc1nnc(Nc2ccccc2F)s1)NC1CCS(=O)(=O)C1 (stereo not drawn),nt,0.4%,4.1%,-4.2%,-13.2%,-7.6%
CCOc1ccc(S(=O)(=O)N(C(=O)c2ccco2)c2cc3sc(=O)oc3c3ccccc23)cc1,-0.4%,?,-4.8%,-19.2%,-8.4%,?
O=c1c2c3c(sc2nc2n1CCCCC2)CCC3,31.6µM*,11.0%,nt,-12.2%,6.0%,2.9%
O=C(Cn1cnnn1)OCC(=O)c1ccc(Cl)s1,22.4µM*,?,-0.1%,14.1µM*,?,-9.0%[11.6 µM]
CCC(=O)OC1(C)C(=O)C=C2C=C(c3ccsc3)OC=C2C1=O (stereo not drawn),50.1µM*,17.8µM*,nt,50.1µM*,50.1µM*,?
O=C(COc1ccc(Br)cc1)NCCCn1ccnc1,1.2%,-21.4%,nt,-16.2%,1.2%,8.1%
[O-]c1c[n+](-c2ccccc2)no1,2.0%,-4.6%,nt,-8.5%,10.2%,8.1%
CCOC(=O)C(=O)Nc1ccc(S(=O)(=O)Nc2ncccn2)cc1,89.1µM*,-11.3%,nt,-4.5%,-12.9%,-4.5%
COc1ccc2[nH]c3nc(SCc4nnc(-c5ccccc5)o4)nnc3c2c1,22.4µM*,8.4%,-6.0%,-32.3%,-11.9%,-14.7%
CC(C)OC(=O)CC(=O)c1sc2nc3c(cc2c1N)CN(C)CC3,39.8µM*,11.2µM*,?,?,?,?
COc1cc(OC)cc(-c2cc3nc(C)c(CCC(=O)O)c(=O)n3[nH]2)c1,2.5%,34.5%,nt,-18.8%,6.2%,-4.1%

# Bioassay records deposited in PubChem BioAssay by National Center for Advancing Translational Sciences (NCATS).
